Out of some 370,000 compounds screened, about 4,800 (1.3%) were called active. The list comes from a sample in which actives are over-represented; it also holds similar structures and randomly drawn compounds. Unmarked numbers belong to inactive results.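 Rule for the calls: active = inhibition above about 21% made by adding two undisclosed values (limit read from the data); inactive = the rest.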

From PubChem BioAssay AID652257 (The Scripps Research Institute Molecular Screening Center, 2013) come the findings set out here.

For this assay, the target named is Protein arginine N-methyltransferase 1 (Homo sapiens) (UniProt Q99873). Kind of assay: PRMT1 methyltransferase inhibitors, primary screen, biochemical, fluorescence polarization (AID 652257). As to conditions: recombinant PRMT1, activity-based probe fluorescence polarization; at 2.79 µM; stronger effect = higher value. In general terms: In fluorescence polarisation assays a small probe gives low polarisation when free and higher when bound to something large.
Sequence of Protein arginine N-methyltransferase 1 (Homo sapiens) (Q99873 whole entry, looked up): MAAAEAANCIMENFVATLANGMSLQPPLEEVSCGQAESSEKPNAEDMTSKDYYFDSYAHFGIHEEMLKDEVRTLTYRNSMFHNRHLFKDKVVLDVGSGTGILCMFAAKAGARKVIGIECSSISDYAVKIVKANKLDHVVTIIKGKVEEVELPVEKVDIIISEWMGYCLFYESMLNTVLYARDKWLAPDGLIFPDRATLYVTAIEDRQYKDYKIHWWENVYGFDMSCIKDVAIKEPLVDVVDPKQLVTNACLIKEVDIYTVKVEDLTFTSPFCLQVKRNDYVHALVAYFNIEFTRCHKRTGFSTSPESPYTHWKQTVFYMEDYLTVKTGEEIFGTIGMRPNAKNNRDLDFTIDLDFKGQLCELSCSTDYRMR
In the case of `Cc1c(Oc2cc(NN3CCCCC3)c([N+](=O)[O-])cc2[N+](=O)[O-])cccc1[N+](=O)[O-]`, the inhibition is 0.33%.

For the compound `Brc1ccc2c(c1)CNCc1cnnn1-2`, the inhibition is -6.53%.

Turning to `CO[C@H]([C@H](C)/C=C/N(C)C=O)[C@@H](C)C(=O)CC[C@H](C)[C@H](O)[C@H](C)[C@H]1OC(=O)/C=C/C(C)=C/[C@H](O)[C@H](OC)C[C@@H]2C=CC[C@@H](C[C@H](OC)[C@@]3(CO3)[C@@H](OC)C[C@@H](OC)[C@@H]1C)O2`, the inhibition is 1.29%.

Regarding `CC(=O)c1c(O)n(C2CCCCCC2)c(=O)[nH]c1=O`, the inhibition was 23.2% (active).

On to `CCOC(=O)C1(Cc2ccc(Cl)cc2)CCN(C(C)CCn2cccn2)CC1` (stereo not given), for which the inhibition was -1.84%.

With `CCOC(=O)c1c(-c2ccccc2)oc2ccc(OC(=O)N(C)C)cc12`, the inhibition was 2.78%.

For the compound `COP(=O)(OC)C(NC(=O)c1ccc(C)cc1)C(Cl)(Cl)Cl` (stereo not given), the inhibition was 1.17%.

On to `CC(=NCC1CCCO1)c1c(O)n(-c2ccccc2)c(=O)[nH]c1=O` (stereo not given), for which the inhibition is -2.12%.

As for `CCOc1ccc(-c2cc(C)[n+](CCN(CC)CC)c(-c3ccc(OCC)cc3)c2)cc1`, the inhibition was 4.49%.

On to `CC(C)CN1CCN(Cc2ccccc2C(F)(F)F)CC1CCO` (stereo not given), for which the inhibition was 0.64%.

For `COc1ccccc1NC(=O)N1C[C@@H]2C[C@@H](C1)c1cccc(=O)n1C2`, the inhibition is 1.82%.

Regarding `CCOc1cccc(=NC2CCCCC2)c2c(C)[nH]c(C)c12`, the inhibition is 24.5% (active).

`Cc1ccccc1CCC[C@@H](CC1CCCCC1)CN(C)C(=O)Oc1ccccc1`: the inhibition is 0.94%.

Regarding `CCC(=NCCc1ccccc1)c1c(O)n(C2CCCCC2)c(=O)[nH]c1=O`, the inhibition is -0.77%.

In the case of `COc1cc2nc(N3CCN(C(=O)[C@@H]4CCCO4)CC3)nc(N)c2cc1OC`, the inhibition is -2.88%.

In the case of `COc1ccc(N2C(=O)/C(=C/c3ccco3)C(=O)NC2=S)cc1`, the inhibition was 41.9% (active).

As to `COc1ccc2c(c1)[C@@]13CCCCC1[C@@H](C2)NCC3` (stereo not given in full), the inhibition was 0.98%.

For `Cc1cc(N2C(=O)C3CCCN3C2c2ccc(Cl)c(Cl)c2)no1` (stereo not given), the inhibition is 1.57%.

As to `O=C(O)COc1ccccc1/C=C1\C(=O)NC(=O)N(CCC2=CCCCC2)C1=O`, the inhibition was 21.6% (active).

For `CCN(CC)C(=O)[C@@H]1C=C2c3cccc4[nH]c(Br)c(c34)C[C@H]2N(C)C1`, the inhibition was 9.48%.

`Oc1cc2c(cc1CN1CCN(c3ccccc3)CC1)OCO2`: the inhibition was 24.3% (active).

As to `CC(=O)C1(O)CCC2C3CCC4=C(Cl)C(=O)CCC4(C)C3CCC21C` (stereo not given), the inhibition was -3.26%.

As to `COc1cc(OC)cc(C(=O)NCCN2CCC3(CC2)C(=O)NCN3c2ccccc2)c1`, the inhibition was 1.49%.

As to `O=C1NC(=O)N(c2ccccc2)C(=O)/C1=C/c1ccc([N+](=O)[O-])s1`, the inhibition is 30.1% (active).

On to `COc1ccc(CCn2c(O)c(C=NC3CC3)c(=O)[nH]c2=O)cc1OC`, for which the inhibition was 0.57%.

Consider `CC1CNCCN1c1ccc(Cl)cc1` (stereo not given), for which the inhibition is -2.9%.

`O=C(COC(=O)Cc1ccccc1)Nc1ccc(F)cc1`: the inhibition was -1.27%.

For `CS(=O)(=O)N1CCC2CCNC2C1` (stereo not given), the inhibition was -2.72%.

Take `CCCOC(=O)C1C2c3ccccc3C(c3ccccc32)C1C(=O)O` (stereo not given): the inhibition was -2.66%.

With `Cc1cc(C=C2C(=O)NC(=O)NC2=O)c(C)n1-c1ccncc1`, the inhibition was 3.52%.

Turning to `O=C(N/N=C/c1c(O)n(C2CC2)c(=S)[nH]c1=O)c1ccccc1`, the inhibition is 3.82%.

Take `c1ccc(N2Cc3ccccc3-n3nncc3C2)nc1`: the inhibition is -1.49%.

Consider `CC1C2Cn3c(nc4ccccc43)C1N(C)O2` (stereo not given), for which the inhibition was 1%.

`ClC(Cl)(Cl)c1ccccc1`: the inhibition was -1.08%.

For `Clc1ccc([C@@H]2CC3CCC2N3)cn1` (stereo not given in full), the inhibition is -1.63%.

Turning to `COc1ccccc1N=Nc1c(O)[nH]c(=S)[nH]c1=O`, the inhibition was -3.43%.

Take `COP(=O)(NS(=O)(=O)c1ccccc1)OC`: the inhibition was -6.51%.

Consider `O=C1NC(=O)N(Cc2ccco2)C(=O)/C1=C\c1ccc(-c2ccc(F)cc2)o1`, for which the inhibition was 25% (active).

`CC(C(=O)Nc1ccc(Cl)cc1Cl)N1CC=C(c2ccccc2)CC1` (stereo not given): the inhibition is -2.84%.

Regarding `COc1ccc2c(c1)NP(=S)(c1ccccc1)N2` (stereo not given), the inhibition was 14.7%.

For `O=S(=O)(c1ccccc1)N1CCC2CCNC2C1` (stereo not given), the inhibition was -4.47%.

With `COP(=O)(Sc1ccccc1)C(Cc1ccccc1)NC(=O)OCc1ccccc1` (stereo not given), the inhibition was 15.9%.

`CC(C)c1ccc(O)c(CN2CCN(c3ccccc3)CC2)c1`: the inhibition was -1.49%.

`Cc1cc(N2CCNC[C@@H]2C)ccc1N1CC[C@H](O)C1`: the inhibition is 49.5% (active).

Take `CCC(C)NC1(c2ccccc2)CCCCC1` (stereo not given): the inhibition is -3.67%.

Take `Fc1ccc(N2CCN(Cc3ccc4c(c3)OCO4)CC2)cc1`: the inhibition was -0.82%.

As for `CN1CCC(N(C)Cc2cccnc2)CC1`, the inhibition is 11.7%.

In the case of `Cc1ccc2c(c1)=C/C(=C\c1c(O)[nH]c(=O)[nH]c1=O)C(=O)N=2`, the inhibition was 7.2%.

Consider `Cc1cc(/C=C2/C(=O)NC(=O)N(Cc3ccco3)C2=O)c(C)n1-c1ccc(C(=O)O)cc1`, for which the inhibition was 42% (active).

Take `O=C1N=c2ccccc2=C/C1=C\c1c(O)[nH]c(=S)[nH]c1=O`: the inhibition is 51.8% (active).

Regarding `Cc1ccc(-n2c(C)cc(/C=C3\C(=O)NC(=O)N(C)C3=O)c2C)cc1C`, the inhibition is 2.43%.

Turning to `COC(=O)C1=C(c2cc3ccccc3s2)C[C@@H]2CC[C@H]1N2C(=O)NCc1cccc2ccccc12`, the inhibition was -3.89%.

Regarding `CCOC(=O)CC(SP1(=S)OCC2(CCCCO2)C(C2CCCCO2)O1)C(=O)OCC` (stereo not given), the inhibition is 55.3% (active).

As for `CCCCC(=O)N/N=C/c1c(O)n(CCC2=CCCCC2)c(=O)[nH]c1=O`, the inhibition is 4.46%.

Regarding `C=CCN1C(=O)NC(=O)/C(=C/c2ccc(OCC(=O)Nc3ccc(C)cc3)cc2)C1=O`, the inhibition was 2.43%.

As usually defined, the inhibition is the relative decrease from the control value, in per cent.
